From PubChem BioAssay (Tox21)
“And” between values parts separate entries of the source, which are not always exact repeats. Equal values may be shown once. Results filed as inconclusive are left out. The source holds several records for some structures; these can differ, active in one and inactive in another. The source made the active and inactive calls. Unless noted, calls follow the shape of the dose curve; as a rule, active = well fitted curve in the direction sought with a large enough effect in the repeat runs; inconclusive = weak or mixed curves; inactive = no such curve, though single readings can be large; an effect the other way counts as inactive or inconclusive. Starred links: 1 amine or outer side, 2 acyl side, 3 side chain; linkers in the order of their positions; H or OH if unused. Positions of bridges follow the written chain, without caps; N, C: chain ends. Non-standard residues stand in square brackets, D forms with d. Residues, ends and D or L forms follow the SMILES beside them. Chains are numbered I, II in the order given. Actinocin(9to1) = Cc1c2oc3c(C)ccc(C(=O)[*:1])c3nc-2c(C(=O)[*:2])c(N)c1=O; NMeV = CN[C@H](C(=O)O)C(C)C; Sar = CNCC(=O)O

Legend:
[1] = qHTS assay to identify small molecule antagonists of the retinoid acid receptor (RAR) signaling pathway - cell viability counter screen (AID 1159551); also: nearly all actives have a fitted effect of over 35% in size; also: potency is read from the fitted curve at half-maximal effect
Procedure, shortened: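 Retinol-stimulated (1 uM final) C3RL4 cells, compound 6 h, 37 C; readout CellTiter-Glo luminescence (ATP) after 30 min RT incubation.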

[2] = qHTS assay to identify small molecule antagonists of the retinoic acid receptor (RAR) signaling pathway (AID 1159552; also: nearly all actives have a fitted effect of over 50% in size; also: potency is read from the fitted curve at half-maximal effect)
Procedure, shortened: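 Luminescence from a RARE luciferase reporter in C3RL4 cells served as read-out. Cells received compounds together with 1 uM final retinol and incubated 6 hr at 37 C before detection reagent was added for 30 min at room temperature.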

[3] = qHTS assay to identify small molecule agonists of the retinoic acid receptor (RAR) signaling pathway (AID 1159553)
Procedure, shortened: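 Reporter readout comes from luciferase under RARE control in C3RL4 cells; compound exposure lasts 6 hr at 37 C in 5% CO2, and luminescence is recorded following a 30 min room-temperature incubation with reagent.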

[4] = qHTS assay to identify small molecule antagonists of the estrogen related receptor (ERR) signaling pathway from Tox21 library - cell viability counter screen (AID 1224834); also: nearly all actives have a fitted effect of over 30% in size; also: potency is read from the fitted curve at half-maximal effect
Procedure, shortened: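 After 17.5 h of compound exposure at 37 C, ERR cells are incubated with CellTiter-Fluor for 30 min and fluorescence intensity serves as the viability measure.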

[5] = target: Luciferin 4-monooxygenase (Photinus pyralis) (UniProt P08659); experiment: qHTS assay to identify small molecule inhibitors of firefly luciferase (AID 1224835); also: nearly all actives have a fitted effect of over 25% in size; also: potency is read from the fitted curve at half-maximal effect
Luciferin 4-monooxygenase (Photinus pyralis), sequence (P08659 whole entry, looked up): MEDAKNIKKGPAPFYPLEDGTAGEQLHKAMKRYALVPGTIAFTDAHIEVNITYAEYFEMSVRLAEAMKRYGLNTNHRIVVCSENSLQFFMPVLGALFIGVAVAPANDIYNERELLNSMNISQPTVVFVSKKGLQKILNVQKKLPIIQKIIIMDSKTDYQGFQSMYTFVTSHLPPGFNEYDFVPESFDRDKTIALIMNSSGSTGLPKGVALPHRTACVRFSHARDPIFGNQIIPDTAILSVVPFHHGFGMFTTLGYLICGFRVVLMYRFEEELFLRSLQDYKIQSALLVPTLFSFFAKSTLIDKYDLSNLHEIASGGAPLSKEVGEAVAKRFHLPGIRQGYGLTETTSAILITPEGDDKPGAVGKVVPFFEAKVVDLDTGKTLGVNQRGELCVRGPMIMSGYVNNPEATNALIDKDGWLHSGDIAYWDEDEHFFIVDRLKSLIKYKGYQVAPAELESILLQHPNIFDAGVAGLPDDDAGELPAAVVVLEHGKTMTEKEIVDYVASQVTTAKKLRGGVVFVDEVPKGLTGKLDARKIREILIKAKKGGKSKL
Procedure, shortened: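 Quantitative HTS format; KM concentrations of both substrates. Purified P. pyralis FLuc activity quantified from luminescence images.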

[6] = qHTS assay to identify small molecule antagonists of the constitutive androstane receptor (CAR) signaling pathway - cell viability counter screen (AID 1224837); also: nearly all actives have a fitted effect of over 45% in size; also: potency is read from the fitted curve at half-maximal effect
Procedure, shortened: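 Counter screen run in HepG2-CYP2B6-hCAR cells: 4 hr settle, compound titration (15 concentrations) with 50 nM CITCO, 23 hr at 37 C/5% CO2, CellTiter-Fluor fluorescence.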

[7] = target: Nuclear receptor subfamily 1 group I member 3 (Homo sapiens) (UniProt Q14994); experiment: qHTS assay to identify small molecule antagonists of the constitutive androstane receptor (CAR) signaling pathway (AID 1224838);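 also: HepG2 cells stably expressing hCAR with CYP2B6 luciferase reporter stimulated by CITCO; nearly all actives have a fitted effect of over 40% in size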; also: potency is read from the fitted curve at half-maximal effect
Nuclear receptor subfamily 1 group I member 3 (Homo sapiens), sequence (Q14994 whole entry, looked up): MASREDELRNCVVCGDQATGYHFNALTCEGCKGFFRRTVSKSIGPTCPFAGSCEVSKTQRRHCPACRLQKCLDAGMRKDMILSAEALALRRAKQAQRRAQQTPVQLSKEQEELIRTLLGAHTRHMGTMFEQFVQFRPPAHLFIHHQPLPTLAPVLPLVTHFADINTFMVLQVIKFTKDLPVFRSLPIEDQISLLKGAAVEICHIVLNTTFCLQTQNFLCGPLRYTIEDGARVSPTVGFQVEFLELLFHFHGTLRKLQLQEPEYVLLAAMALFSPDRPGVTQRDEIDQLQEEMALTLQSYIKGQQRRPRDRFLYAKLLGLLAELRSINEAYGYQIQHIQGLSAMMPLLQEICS
Procedure, shortened: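 Cell line: HepG2 double-stable for hCAR and CYP2B6-2.2kb reporter. Agonist: CITCO, 50 nM final. Compounds: 15 concentrations, 24 h, 37 C. Detection: ONE-Glo luminescence.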

[8] = target: Nuclear receptor subfamily 1 group I member 3 (Homo sapiens) (UniProt Q14994); experiment: qHTS assay to identify small molecule agonists of the constitutive androstane receptor (CAR) signaling pathway (AID 1224839); also: nearly all actives have a fitted effect of over 15% in size; also: potency is read from the fitted curve at half-maximal effect
Procedure, shortened: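 Luminescence read-out (ONE-Glo, 30 min, room temperature) from double-stable HepG2-CYP2B6-hCAR cells exposed 24 h to 15-point compound series in presence of 0.75 uM PK11195 final.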

[9] = qHTS assay to identify small molecule antagonists of the estrogen related receptor signaling pathway with the pleiotropic PPARgamma coactivator (PGC) from Tox21 10K library - cell viability counter screen (AID 1224840; active = well fitted cell-killing curve with a large enough effect in the repeat runs, not every such curve was filed as active; also: nearly all actives have a fitted effect of over 40% in size; also: potency is read from the fitted curve at half-maximal effect)
Procedure, shortened: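 Following seeding of 2,000 PGC/ERR cells/well and 6 hours' incubation, test compounds were delivered in DMSO. The plates then sat 17.5 hours at 37 C before a fluorogenic live-cell protease reagent (CellTiter-Fluor) was read after 30 min.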

[10] = target: Thyrotropin receptor (Homo sapiens) (UniProt P16473); experiment: qHTS assay to identify small molecule agonists of the thyroid stimulating hormone receptor (TSHR) signaling pathway (AID 1224843; calls by dose curve; also: nearly all actives have a fitted effect of over 45% in size)
Thyrotropin receptor (Homo sapiens), sequence (P16473 whole entry, looked up): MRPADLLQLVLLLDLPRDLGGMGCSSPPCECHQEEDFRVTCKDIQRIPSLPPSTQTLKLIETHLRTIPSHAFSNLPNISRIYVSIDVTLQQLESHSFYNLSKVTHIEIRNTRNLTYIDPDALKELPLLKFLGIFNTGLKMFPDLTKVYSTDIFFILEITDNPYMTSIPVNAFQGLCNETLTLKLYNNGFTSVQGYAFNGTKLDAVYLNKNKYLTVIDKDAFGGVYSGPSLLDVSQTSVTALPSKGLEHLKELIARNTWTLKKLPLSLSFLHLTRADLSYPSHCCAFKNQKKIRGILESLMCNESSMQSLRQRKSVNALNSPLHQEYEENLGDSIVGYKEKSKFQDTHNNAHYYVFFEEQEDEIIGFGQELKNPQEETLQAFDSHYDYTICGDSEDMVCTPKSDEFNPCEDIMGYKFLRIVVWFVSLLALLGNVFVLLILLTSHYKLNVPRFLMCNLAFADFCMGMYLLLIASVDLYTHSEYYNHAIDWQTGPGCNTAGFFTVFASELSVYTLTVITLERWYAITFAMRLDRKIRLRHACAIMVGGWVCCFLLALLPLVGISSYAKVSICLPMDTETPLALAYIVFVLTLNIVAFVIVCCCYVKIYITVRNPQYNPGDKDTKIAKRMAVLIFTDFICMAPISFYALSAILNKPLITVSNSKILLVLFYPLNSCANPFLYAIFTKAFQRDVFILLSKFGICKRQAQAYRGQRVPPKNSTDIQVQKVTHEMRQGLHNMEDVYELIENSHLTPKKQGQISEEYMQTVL
Procedure, shortened: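 TSHR-expressing HEK293 cells (800 per well) were exposed to compounds for 30 min at room temperature. cAMP was then detected by HTRF competition with cAMP-d2 and anti-cAMP cryptate, read after 1 h at room temperature. Fifteen concentrations, triplicate.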

[11] = qHTS assay to identify small molecule agonists of the constitutive androstane receptor (CAR) signaling pathway - cell viability counter screen (AID 1224836); also: nearly all actives have a fitted effect of over 45% in size; also: potency is read from the fitted curve at half-maximal effect
Procedure, shortened: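 Viability read-out: CellTiter-Fluor fluorescence after 23 h compound exposure at 37 C/5% CO2 in double-stable HepG2-CYP2B6-hCAR cells, with PK11195 present at 0.75 uM final; compounds tested in 15-point titration.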

[12] = qHTS assay to identify small molecule agonists of the estrogen related receptor signaling pathway with the pleiotropic PPARgamma coactivator (PGC) from Tox21 10K library (AID 1224842); also: nearly all actives have a fitted effect of over 15% in size
Procedure, shortened: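 PGC/ERR reporter cells (NTP line) were seeded 2,000 per well, rested 6 h at 37 C/5% CO2, then pin-dosed with compounds in DMSO for 18 h at 37 C; luciferase read by One-Glo luminescence after 30 min at room temperature.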

[13] = qHTS assay to identify small molecule antagonists of the estrogen related receptor signaling pathway with the pleiotropic PPARgamma coactivator (PGC) from Tox21 10K library (AID 1224841; call rule not given here; also: series mostly up to about 92 µM; actives are mostly falling curves and most rising ones were filed inactive; nearly all actives have a fitted effect of over 50% in size)
Procedure, shortened: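 qHTS antagonist format: PGC/ERR cells, 2k/well, compound in DMSO by pin transfer after 6 h attachment, 18 h treatment at 37 C, One-Glo luminescence read at 30 min.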

Measured: Potency

Nc1nc(=S)c2[nH]cnc2[nH]1
active: [4] 11.9 µM and 4.33 µM | [6] 11.9 µM and 4.86 µM | [7] 5.96 µM and 1.93 µM and 2.37 µM
inactive and 24.3 µM (active): [2]
not listed: [11] | [12] | [13]
inactive: all other assays above

O=C(Oc1ccccc1)c1ccccc1O
active: [5] 31.9 µM and 22.4 µM
not listed: [11] | [12] | [13]
inactive: all other assays above

Nc1nc2ccccc2[nH]1
not listed: [11] | [12] | [13]
inactive: all other assays above

CC[C@]1(O)C[C@@H]2CN(CCc3c([nH]c4ccccc34)[C@@](C(=O)OC)(c3cc4c(cc3OC)N(C)[C@H]3[C@@](O)(C(=O)OC)[C@H](OC(C)=O)[C@]5(CC)C=CCN6CC[C@]43[C@@H]65)C2)C1
inactive: [1] | [5] | [9] | [12]
active: [4] 0.841 µM | [11] 1.19 µM and 2.98 µM | [6] 2.66 µM and 4.22 µM

Nc1cc(S(=O)(=O)O)cc2cc(S(=O)(=O)O)cc(O)c12
active: [5] 31.7 µM
inactive: [1] | [3] | [11] | [6]

CCCCCCCCCCCC[N+](C)(C)C
active: [4] 48.4 µM
inactive: [1] | [3] | [5] | [7] | [8]

CCOC(=O)C(C)C(C)=O (configuration not stated)
inactive: all assays above

COc1cc(C(=S)N2CCOCC2)ccc1O
inactive: all assays above

Nc1cc(Cl)c(-c2cc(Cl)c(N)cc2Cl)cc1Cl
active: [1] 30.6 µM | [4] 48.5 µM and 30.6 µM | [7] 13.7 µM and 27.3 µM
inactive: [3] | [5] | [12] | [10]

CC(C)(C)NC(=O)[C@@H]1CN(Cc2cccnc2)CCN1C[C@@H](O)C[C@@H](Cc1ccccc1)C(=O)N[C@H]1c2ccccc2C[C@H]1O
inactive: [1] | [4] | [11] | [6] | [9]

O=C(O)c1cc(Cl)cc(Cl)c1
not listed: [11]
inactive: all other assays above

CC(=O)O[C@]1(C(C)=O)CC[C@H]2[C@@H]3C[C@H](C)C4=CC(=O)CC[C@]4(C)[C@H]3CC[C@@]21C
inactive: [1] | [5] | [11] | [6] | [7] | [9] | [10]
active: [4] 61.1 µM

Cc1c2oc3c(C)ccc(C(=O)N[C@@H]4C(=O)N[C@H](C(C)C)C(=O)N5CCC[C@H]5C(=O)N(C)CC(=O)N(C)[C@@H](C(C)C)C(=O)O[C@@H]4C)c3nc-2c(C(=O)N[C@@H]2C(=O)N[C@H](C(C)C)C(=O)N3CCC[C@H]3C(=O)N(C)CC(=O)N(C)[C@@H](C(C)C)C(=O)O[C@@H]2C)c(N)c1=O (I: T[dV]P[Sar][NMeV] / II: T[dV]P[Sar][NMeV]; ester I:1-I:C, II:1-II:C; linker I:N-II:N via Actinocin(9to1))
inactive: [5] | [8]
active: [2] 16.8 nM and 10.6 nM | [4] 7.48 µM and 188 nM | [11] 13.3 nM | [6] 7.5 nM and 33.5 nM | [7] 1 nM | [9] 0.266 µM

CCc1ccc(C(c2ccc(CC)cc2)C(Cl)Cl)cc1
not listed: [8] | [10] | [12] | [13]
inactive: all other assays above

c1ccc2c(c1)-c1cccc3c1c-2cc1ccccc13
active: [5] 7.1 µM | [8] 21.2 µM and 17.2 µM
not listed: [3] | [10] | [12] | [13]
inactive: all other assays above
